# Results: PubChem BioAssay (NCI)
# The panel holds about 83,000 compounds, 20% with a hit somewhere; the sample as a whole holds those more often.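 Note: values are percent growth. 100 is the growth of untreated cells, values between 100 and 0 indicate rising inhibition; between -100 and 0 indicates cell death.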 Unmarked numbers belong to inactive results. The source made the active and inactive calls. Rule for the calls: active = growth percent below 10; inactive = the rest.
# Experiments:
# Assay in all cases: NCI-60 one-dose screen, 48 h (100 = growth as untreated, 0 = no growth, -100 = all killed)
# Details in all cases: 10 µM unless noted
# SK-MEL-2 melanoma = tested on: SK-MEL-2 melanoma
# EKVX NSCLC = tested on: EKVX NSCLC
# SN12C renal = tested on: SN12C renal
# UO-31 renal = tested on: UO-31 renal
# TK-10 renal = tested on: TK-10 renal
# CAKI-1 renal = tested on: CAKI-1 renal
# A498 renal = tested on: A498 renal
# CCRF-CEM leukemia = tested on: CCRF-CEM leukemia
# MOLT-4 leukemia = tested on: MOLT-4 leukemia
# SR leukemia = tested on: SR leukemia
# RPMI-8226 leukemia = tested on: RPMI-8226 leukemia
# OVCAR-8 ovarian = tested on: OVCAR-8 ovarian
# OVCAR-5 ovarian = tested on: OVCAR-5 ovarian
# OVCAR-4 ovarian = tested on: OVCAR-4 ovarian
# SK-OV-3 ovarian = tested on: SK-OV-3 ovarian
# IGROV1 ovarian = tested on: IGROV1 ovarian
# OVCAR-3 ovarian = tested on: OVCAR-3 ovarian
# HS 578T breast = tested on: HS 578T breast
# NCI/ADR-RES ovarian = tested on: NCI/ADR-RES ovarian
# ACHN renal = tested on: ACHN renal
Structure (SMILES),growth (SK-MEL-2 melanoma),growth (EKVX NSCLC),growth (SN12C renal),growth (UO-31 renal),growth (TK-10 renal),growth (CAKI-1 renal),growth (A498 renal),growth (CCRF-CEM leukemia),growth (MOLT-4 leukemia),growth (SR leukemia),growth (RPMI-8226 leukemia),growth (OVCAR-8 ovarian),growth (OVCAR-5 ovarian),growth (OVCAR-4 ovarian),growth (SK-OV-3 ovarian),growth (IGROV1 ovarian),growth (OVCAR-3 ovarian),growth (HS 578T breast),growth (NCI/ADR-RES ovarian),growth (ACHN renal) [%]
O=C(Nc1cccc(Cl)c1)Oc1c(Br)c(Br)c(Br)c(Br)c1Br,79%,92.1%,92.7%,74.9%,99.9%,90.5%,78.3%,87.9%,99.7%,107%,73.2%,88.9%,102%,95.4%,62.6%,107%,88.5%,84.3%,96.4%,–
COc1ccc(Cl)cc1NC(=O)c1c(NC(=O)C(F)(F)C(F)(F)F)sc2c1CCCCC2,-30% (active),-5.45% (active),5.95% (active),1.55% (active),10.7%,-13.6% (active),-45.1% (active),–,8.91% (active),4.32% (active),-31.9% (active),10.5%,21.6%,7.67% (active),-19.6% (active),20.3%,6.24% (active),-3.45% (active),3.81% (active),–
O=c1[nH]c(=O)[nH]c(=S)[nH]1,103%,97.8%,94.3%,89.2%,95.8%,–,–,101%,105%,106%,106%,101%,102%,109%,111%,102%,119%,99.3%,105%,–
CCNC(=S)NNC(=O)c1cc2ccc1CCc1ccc(cc1)CC2,102%,94.4%,95.3%,83.7%,103%,94.9%,–,107%,102%,101%,102%,102%,96.2%,106%,123%,103%,98.6%,102%,101%,–
c1ccc(C2CC(c3cccc(Nc4ccncc4)c3)=NN2c2ccccc2)cc1 (configuration not stated),103%,91.4%,77.9%,70.3%,98.9%,–,83.2%,56.9%,18%,5.55% (active),16.2%,68.5%,81.6%,67.5%,84.1%,62.6%,78.3%,82.5%,74.2%,–
O=C1/C(=C\c2cn(Cc3ccccc3)c3ccc(Br)cc23)c2ccccc2N1c1c(Cl)cccc1Cl,101%,89.2%,97.7%,87.3%,102%,–,–,96.8%,95.8%,–,104%,98%,–,91.9%,101%,105%,119%,110%,98.4%,104
CN(C)C(C(N)=O)c1ccc(Cl)cc1 (configuration not stated),102%,97.8%,103%,94.2%,92.2%,93.4%,–,115%,95.5%,98.5%,107%,101%,–,102%,98.5%,103%,112%,103%,106%,–
COc1ccc(/C=C/c2n[nH]c3ccc(N4CCOC4=O)cc23)cc1,11.7%,8.71% (active),24%,-45.7% (active),-9.71% (active),4.59% (active),-19.6% (active),-17% (active),4.38% (active),2.85% (active),-14.9% (active),19.3%,–,40%,25.2%,8.62% (active),4.56% (active),2.93% (active),15.6%,–
CC(O)(CO)c1ccccc1 (configuration not stated),106%,96.3%,98.8%,91%,110%,104%,–,113%,110%,112%,113%,100%,94.9%,103%,106%,97.2%,112%,100%,103%,–
c1ccc2c(-c3c4ccsc4cc4[nH]c5ccccc5c34)c[nH]c2c1,23.9%,53.3%,50.1%,40.1%,76%,34.5%,–,19.8%,32.2%,25.7%,14.8%,56.9%,75.2%,40.8%,49.5%,38.1%,–,33.4%,20.4%,–
CCCCCCOc1ccc(/C=N/Nc2cc(C)nc3ccc(Br)cc23)cc1,-14% (active),-21.2% (active),-88.9% (active),-97.5% (active),-85.7% (active),–,–,-23.3% (active),-51.4% (active),-32.2% (active),-42.4% (active),-36.1% (active),-92.7% (active),-88.5% (active),101%,-85.3% (active),-91.6% (active),-40.4% (active),-67.1% (active),–
O=C(Nc1ccc2cc3ccc(NC(=O)NC4CCCCC4)cc3nc2c1)NC1CCCCC1,97.3%,95.1%,88.2%,89.1%,100%,93.3%,–,25.1%,9.49% (active),-0.865% (active),85.6%,93.4%,103%,92.8%,95.4%,99.9%,98.2%,36.4%,106%,–
COc1cc(CCNc2nc3cc(N)cc(N)c3nc2-c2ccccc2)cc(OC)c1,-3.81% (active),57.6%,-77.7% (active),39%,104%,–,–,–,-66.5% (active),–,-39.6% (active),-22.2% (active),13.4%,-94.9% (active),82.3%,27.8%,-66.2% (active),-70.5% (active),39.1%,52.3
COc1cccc(CCC(=O)c2cc3c(N)c(C(=O)Nc4ccccc4)sc3nc2C)c1,42.3%,45.4%,35%,34.8%,70.9%,28.4%,9.88% (active),29.7%,22.2%,16.2%,43.8%,60.2%,48.6%,53.9%,56.8%,34%,18%,21.5%,12.2%,–
COc1cccc(-c2nc3occn3c2-c2ccnc(NCCCNS(=O)(=O)c3cccc(F)c3)n2)c1,90.2%,79.8%,87.7%,69.8%,131%,78.2%,–,81.3%,67.7%,107%,68.1%,72.2%,135%,71.9%,86.3%,89%,88.1%,92.6%,85.8%,–
CCn1ccnc1C(=O)/C=C/c1ccc(CC(=O)Nc2ccc(F)cc2)cc1,97.8%,55.2%,26.2%,39.8%,66.3%,34.1%,–,7.58% (active),24.2%,14.8%,2.37% (active),-2.13% (active),44.5%,35.4%,86.6%,32.3%,-4.68% (active),52.5%,4.48% (active),–
CCN(CC)S(=O)(=O)c1cccc([N+](=O)[O-])c1,93%,98.7%,100%,82.6%,90%,–,73.2%,102%,105%,103%,93.2%,85.7%,109%,95.4%,86.9%,107%,108%,97.9%,103%,–
C(=C\c1n(Cc2ccc3ccccc3c2)c(-c2ccccc2)c(-c2ccccc2)[n+]1Cc1ccc2ccccc2c1)/c1ccccc1,-68.7% (active),-77.5% (active),-91% (active),-99.1% (active),-81.8% (active),–,–,-17.8% (active),-43.5% (active),-37.4% (active),-43.9% (active),-65.3% (active),-95% (active),-85.8% (active),-60.1% (active),-81.4% (active),-90.3% (active),-42.8% (active),8.24% (active),–
